Source: ChEMBL document CHEMBL2218924, “A broad activity screen in support of a chemogenomic map for kinase signalling research and drug discovery” (Biochem J, 2013)

Columns and labels:
[1] = biological target: Protein kinase C eta type (Homo sapiens) (UniProt P24723); conditions: at 1 µM
[2] = biological target: Protein kinase C eta type (Homo sapiens) (UniProt P24723); conditions: at 10 µM
[3] = biological target: Protein kinase C theta type (Homo sapiens) (UniProt Q04759); conditions: at 1 µM
[4] = biological target: Protein kinase C theta type (Homo sapiens) (UniProt Q04759); conditions: at 10 µM
[5] = biological target: T1, Protein kinase C iota type (Homo sapiens) (UniProt P41743); conditions: at 1 µM
T1 sequence (whole entry): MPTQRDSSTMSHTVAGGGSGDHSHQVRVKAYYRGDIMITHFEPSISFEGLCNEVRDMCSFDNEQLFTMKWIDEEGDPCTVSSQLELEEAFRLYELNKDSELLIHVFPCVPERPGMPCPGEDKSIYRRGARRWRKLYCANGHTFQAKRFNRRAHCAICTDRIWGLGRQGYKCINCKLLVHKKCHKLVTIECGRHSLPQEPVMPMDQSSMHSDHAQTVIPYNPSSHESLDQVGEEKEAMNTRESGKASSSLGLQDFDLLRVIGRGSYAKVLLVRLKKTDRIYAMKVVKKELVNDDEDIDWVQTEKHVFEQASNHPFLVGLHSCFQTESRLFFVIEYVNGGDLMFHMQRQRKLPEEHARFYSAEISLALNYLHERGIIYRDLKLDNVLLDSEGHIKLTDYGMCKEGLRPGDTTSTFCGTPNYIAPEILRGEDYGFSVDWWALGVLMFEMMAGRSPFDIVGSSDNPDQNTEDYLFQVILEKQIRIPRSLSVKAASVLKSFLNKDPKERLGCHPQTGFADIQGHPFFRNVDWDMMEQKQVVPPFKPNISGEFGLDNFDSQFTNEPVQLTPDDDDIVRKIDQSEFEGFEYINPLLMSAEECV

[6] = biological target: T1, Protein kinase C iota type (Homo sapiens); conditions: at 10 µM
[7] = biological target: T2, Serine/threonine-protein kinase D1 (Homo sapiens) (UniProt Q15139); conditions: at 1 µM
T2 sequence (whole entry): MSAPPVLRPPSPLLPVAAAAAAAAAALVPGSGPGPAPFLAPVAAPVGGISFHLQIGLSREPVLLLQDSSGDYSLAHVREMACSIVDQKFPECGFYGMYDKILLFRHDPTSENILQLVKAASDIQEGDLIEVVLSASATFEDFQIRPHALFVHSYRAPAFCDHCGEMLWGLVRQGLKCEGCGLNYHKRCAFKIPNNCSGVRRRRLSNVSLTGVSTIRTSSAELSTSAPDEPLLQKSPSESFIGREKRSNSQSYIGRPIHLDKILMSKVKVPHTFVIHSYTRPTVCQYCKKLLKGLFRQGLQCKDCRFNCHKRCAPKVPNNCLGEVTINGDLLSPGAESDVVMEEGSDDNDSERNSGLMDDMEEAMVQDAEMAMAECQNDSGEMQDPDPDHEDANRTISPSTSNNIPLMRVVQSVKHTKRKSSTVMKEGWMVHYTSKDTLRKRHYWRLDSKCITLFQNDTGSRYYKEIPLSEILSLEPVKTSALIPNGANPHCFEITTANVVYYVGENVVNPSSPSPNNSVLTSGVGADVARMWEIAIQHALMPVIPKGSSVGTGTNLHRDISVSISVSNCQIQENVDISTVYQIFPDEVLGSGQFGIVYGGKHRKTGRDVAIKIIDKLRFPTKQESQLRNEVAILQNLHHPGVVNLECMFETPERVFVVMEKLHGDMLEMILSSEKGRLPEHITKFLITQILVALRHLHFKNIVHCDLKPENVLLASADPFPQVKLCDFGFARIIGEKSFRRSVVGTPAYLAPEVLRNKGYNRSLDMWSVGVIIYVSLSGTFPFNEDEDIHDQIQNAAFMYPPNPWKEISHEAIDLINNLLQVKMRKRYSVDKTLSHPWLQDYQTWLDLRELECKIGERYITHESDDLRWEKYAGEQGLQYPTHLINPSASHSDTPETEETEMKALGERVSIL

[8] = biological target: T2, Serine/threonine-protein kinase D1 (Homo sapiens); conditions: at 10 µM
[9] = biological target: T3, Serine/threonine-protein kinase D2 (Homo sapiens) (UniProt Q9BZL6); conditions: at 1 µM
T3 sequence (whole entry): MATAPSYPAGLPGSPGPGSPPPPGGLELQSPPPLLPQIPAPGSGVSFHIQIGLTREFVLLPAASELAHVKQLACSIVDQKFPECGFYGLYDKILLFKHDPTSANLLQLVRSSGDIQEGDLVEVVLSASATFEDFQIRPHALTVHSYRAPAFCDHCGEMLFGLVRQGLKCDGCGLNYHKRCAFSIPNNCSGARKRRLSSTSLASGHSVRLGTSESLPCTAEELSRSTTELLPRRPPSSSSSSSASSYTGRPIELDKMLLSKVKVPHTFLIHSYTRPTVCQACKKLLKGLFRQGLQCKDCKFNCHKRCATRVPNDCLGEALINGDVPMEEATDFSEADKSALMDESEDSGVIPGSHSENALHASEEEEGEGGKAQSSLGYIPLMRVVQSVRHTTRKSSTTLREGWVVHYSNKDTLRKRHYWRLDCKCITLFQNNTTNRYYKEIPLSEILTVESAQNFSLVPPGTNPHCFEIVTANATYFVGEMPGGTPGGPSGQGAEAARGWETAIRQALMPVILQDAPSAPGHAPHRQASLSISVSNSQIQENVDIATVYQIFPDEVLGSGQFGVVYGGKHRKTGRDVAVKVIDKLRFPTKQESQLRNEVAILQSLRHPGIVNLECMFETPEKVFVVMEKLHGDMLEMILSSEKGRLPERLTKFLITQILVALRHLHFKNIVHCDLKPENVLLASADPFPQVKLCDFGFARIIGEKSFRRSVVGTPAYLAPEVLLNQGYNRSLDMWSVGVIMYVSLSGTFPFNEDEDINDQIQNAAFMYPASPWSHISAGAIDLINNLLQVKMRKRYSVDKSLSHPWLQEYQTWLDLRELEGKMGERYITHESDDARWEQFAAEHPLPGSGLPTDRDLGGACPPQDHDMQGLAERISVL

[10] = biological target: T3, Serine/threonine-protein kinase D2 (Homo sapiens); conditions: at 10 µM
[11] = biological target: T4, cGMP-dependent protein kinase 1 (Homo sapiens) (UniProt Q13976); conditions: at 1 µM
T4 sequence (whole entry): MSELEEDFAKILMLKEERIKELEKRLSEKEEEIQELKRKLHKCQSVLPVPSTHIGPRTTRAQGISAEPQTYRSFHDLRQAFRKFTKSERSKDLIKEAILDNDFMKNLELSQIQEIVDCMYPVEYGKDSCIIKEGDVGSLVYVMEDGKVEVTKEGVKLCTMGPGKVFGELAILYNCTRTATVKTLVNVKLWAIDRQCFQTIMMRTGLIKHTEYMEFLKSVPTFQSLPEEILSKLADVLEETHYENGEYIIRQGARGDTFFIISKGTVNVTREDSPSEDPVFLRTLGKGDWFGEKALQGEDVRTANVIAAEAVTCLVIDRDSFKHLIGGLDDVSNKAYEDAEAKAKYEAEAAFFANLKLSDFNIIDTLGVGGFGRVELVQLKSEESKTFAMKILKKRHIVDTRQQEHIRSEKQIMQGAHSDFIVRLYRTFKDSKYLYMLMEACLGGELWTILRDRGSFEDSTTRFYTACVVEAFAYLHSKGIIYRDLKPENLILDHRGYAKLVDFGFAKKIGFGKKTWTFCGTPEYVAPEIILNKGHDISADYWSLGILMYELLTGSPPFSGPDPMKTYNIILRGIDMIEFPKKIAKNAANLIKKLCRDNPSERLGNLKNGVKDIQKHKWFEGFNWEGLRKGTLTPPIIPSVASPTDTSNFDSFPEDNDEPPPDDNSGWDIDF

[12] = biological target: T4, cGMP-dependent protein kinase 1 (Homo sapiens); conditions: at 10 µM
[13] = biological target: T4, cGMP-dependent protein kinase 1 (Homo sapiens); conditions: at 1 µM; remark: listed apart in the source
[14] = biological target: T4, cGMP-dependent protein kinase 1 (Homo sapiens); conditions: at 10 µM; remark: listed apart in the source
[15] = biological target: T5, MAP kinase-activated protein kinase 5 (Homo sapiens) (UniProt Q8IW41); conditions: at 1 µM
T5 sequence (whole entry): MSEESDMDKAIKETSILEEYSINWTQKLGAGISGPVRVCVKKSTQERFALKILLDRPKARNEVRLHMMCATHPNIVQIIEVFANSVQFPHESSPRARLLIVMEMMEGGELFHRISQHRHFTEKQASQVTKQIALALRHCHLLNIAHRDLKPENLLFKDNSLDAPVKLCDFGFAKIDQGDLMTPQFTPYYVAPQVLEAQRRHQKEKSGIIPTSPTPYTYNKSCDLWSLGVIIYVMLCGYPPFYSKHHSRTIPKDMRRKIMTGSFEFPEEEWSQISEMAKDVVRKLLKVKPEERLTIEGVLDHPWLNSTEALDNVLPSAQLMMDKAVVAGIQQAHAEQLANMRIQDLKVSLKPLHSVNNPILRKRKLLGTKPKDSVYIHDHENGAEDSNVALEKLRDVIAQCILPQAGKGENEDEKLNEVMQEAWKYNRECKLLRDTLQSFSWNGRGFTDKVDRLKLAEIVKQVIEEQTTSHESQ

[16] = biological target: T5, MAP kinase-activated protein kinase 5 (Homo sapiens); conditions: at 10 µM
[17] = biological target: Serine/threonine-protein kinase N2 (Homo sapiens) (UniProt Q16513); conditions: at 1 µM
[18] = biological target: Serine/threonine-protein kinase N2 (Homo sapiens) (UniProt Q16513); conditions: at 10 µM
[19] = biological target: Tyrosine-protein kinase FRK (Homo sapiens) (UniProt P42685); conditions: at 1 µM
[20] = biological target: Tyrosine-protein kinase FRK (Homo sapiens) (UniProt P42685); conditions: at 10 µM

Sequence of Protein kinase C eta type (Homo sapiens) (P24723 whole entry): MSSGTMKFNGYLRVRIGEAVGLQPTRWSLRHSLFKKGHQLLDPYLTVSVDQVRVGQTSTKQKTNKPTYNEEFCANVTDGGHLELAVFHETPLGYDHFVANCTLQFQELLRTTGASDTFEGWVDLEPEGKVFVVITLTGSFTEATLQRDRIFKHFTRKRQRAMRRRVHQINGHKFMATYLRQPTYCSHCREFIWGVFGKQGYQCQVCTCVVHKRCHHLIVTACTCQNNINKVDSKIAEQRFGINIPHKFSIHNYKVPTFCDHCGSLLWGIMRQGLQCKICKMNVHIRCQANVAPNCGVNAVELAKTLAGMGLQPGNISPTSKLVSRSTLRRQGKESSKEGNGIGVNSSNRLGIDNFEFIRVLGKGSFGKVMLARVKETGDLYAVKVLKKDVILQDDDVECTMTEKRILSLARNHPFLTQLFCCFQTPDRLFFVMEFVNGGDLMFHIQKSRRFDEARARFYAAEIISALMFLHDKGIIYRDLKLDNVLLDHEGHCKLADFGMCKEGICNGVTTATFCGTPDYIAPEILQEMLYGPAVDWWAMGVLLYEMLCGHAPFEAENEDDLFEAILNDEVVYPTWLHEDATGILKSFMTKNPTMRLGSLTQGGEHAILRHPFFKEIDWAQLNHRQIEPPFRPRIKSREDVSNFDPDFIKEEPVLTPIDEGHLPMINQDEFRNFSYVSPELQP
Sequence of Tyrosine-protein kinase FRK (Homo sapiens) (P42685 whole entry): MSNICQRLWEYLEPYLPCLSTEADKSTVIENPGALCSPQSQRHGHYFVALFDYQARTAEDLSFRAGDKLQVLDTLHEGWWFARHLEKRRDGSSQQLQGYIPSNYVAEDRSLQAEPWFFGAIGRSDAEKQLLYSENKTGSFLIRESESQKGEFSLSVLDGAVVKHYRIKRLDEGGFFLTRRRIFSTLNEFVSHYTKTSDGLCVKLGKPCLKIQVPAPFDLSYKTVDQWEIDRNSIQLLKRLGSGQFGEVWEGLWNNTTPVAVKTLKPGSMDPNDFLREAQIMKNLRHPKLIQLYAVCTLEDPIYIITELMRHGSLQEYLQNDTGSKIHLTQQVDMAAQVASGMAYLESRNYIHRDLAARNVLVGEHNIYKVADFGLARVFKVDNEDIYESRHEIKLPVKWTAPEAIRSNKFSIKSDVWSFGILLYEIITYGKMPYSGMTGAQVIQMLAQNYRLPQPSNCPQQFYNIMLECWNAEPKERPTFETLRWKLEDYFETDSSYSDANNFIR
Sequence of Serine/threonine-protein kinase N2 (Homo sapiens) (Q16513 whole entry, looked up): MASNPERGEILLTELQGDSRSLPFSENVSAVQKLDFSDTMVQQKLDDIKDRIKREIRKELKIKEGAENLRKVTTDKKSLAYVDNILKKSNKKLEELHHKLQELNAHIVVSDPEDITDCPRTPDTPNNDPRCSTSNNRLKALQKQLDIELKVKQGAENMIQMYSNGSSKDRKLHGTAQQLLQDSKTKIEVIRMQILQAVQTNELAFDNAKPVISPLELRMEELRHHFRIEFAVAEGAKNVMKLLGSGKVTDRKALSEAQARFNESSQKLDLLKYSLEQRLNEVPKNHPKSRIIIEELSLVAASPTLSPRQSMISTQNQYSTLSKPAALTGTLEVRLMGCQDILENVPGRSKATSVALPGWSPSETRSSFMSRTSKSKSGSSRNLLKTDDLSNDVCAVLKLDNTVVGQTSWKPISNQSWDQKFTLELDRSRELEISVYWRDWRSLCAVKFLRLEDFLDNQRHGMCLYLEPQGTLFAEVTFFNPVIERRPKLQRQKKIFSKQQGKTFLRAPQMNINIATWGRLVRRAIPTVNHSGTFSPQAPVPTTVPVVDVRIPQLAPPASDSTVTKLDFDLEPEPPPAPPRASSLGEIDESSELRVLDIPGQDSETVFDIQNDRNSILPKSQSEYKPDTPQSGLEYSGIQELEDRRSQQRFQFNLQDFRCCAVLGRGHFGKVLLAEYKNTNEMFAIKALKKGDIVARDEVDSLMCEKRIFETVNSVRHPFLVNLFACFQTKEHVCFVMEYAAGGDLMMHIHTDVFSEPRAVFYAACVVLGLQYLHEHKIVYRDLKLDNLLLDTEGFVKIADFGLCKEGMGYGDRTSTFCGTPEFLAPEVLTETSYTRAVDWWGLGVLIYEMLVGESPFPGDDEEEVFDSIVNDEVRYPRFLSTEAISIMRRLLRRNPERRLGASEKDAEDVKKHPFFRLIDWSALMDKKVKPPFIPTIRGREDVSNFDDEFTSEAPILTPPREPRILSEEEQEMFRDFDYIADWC
Sequence of Protein kinase C theta type (Homo sapiens) (Q04759 whole entry, looked up): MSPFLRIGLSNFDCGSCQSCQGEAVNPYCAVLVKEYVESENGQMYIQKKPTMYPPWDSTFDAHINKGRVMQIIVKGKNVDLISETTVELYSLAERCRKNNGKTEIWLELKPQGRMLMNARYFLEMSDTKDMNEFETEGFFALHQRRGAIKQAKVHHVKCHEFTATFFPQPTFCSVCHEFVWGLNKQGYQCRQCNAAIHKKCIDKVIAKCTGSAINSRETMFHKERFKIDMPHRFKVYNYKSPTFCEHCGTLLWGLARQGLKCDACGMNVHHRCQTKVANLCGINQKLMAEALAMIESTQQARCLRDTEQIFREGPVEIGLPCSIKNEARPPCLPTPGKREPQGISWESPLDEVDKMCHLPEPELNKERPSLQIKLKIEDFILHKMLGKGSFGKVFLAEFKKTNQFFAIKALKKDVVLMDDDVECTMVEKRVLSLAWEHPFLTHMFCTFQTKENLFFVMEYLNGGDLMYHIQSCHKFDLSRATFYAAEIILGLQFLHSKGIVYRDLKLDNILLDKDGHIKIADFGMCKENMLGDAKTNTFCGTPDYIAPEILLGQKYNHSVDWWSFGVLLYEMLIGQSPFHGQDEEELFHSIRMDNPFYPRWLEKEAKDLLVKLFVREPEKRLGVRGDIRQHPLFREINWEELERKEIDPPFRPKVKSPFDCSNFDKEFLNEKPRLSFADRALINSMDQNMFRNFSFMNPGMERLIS

Row | SMILES | residual activity [1] [%] | residual activity [2] [%] | residual activity [3] [%] | residual activity [4] [%] | residual activity [5] | residual activity [6] [%] | residual activity [7] [%] | residual activity [8] [%] | residual activity [9] [%] | residual activity [10] [%] | residual activity [11] [%] | residual activity [12] [%] | residual activity [13] [%] | residual activity [14] [%] | residual activity [15] [%] | residual activity [16] [%] | residual activity [17] [%] | residual activity [18] [%] | residual activity [19] [%] | residual activity [20] [%]
1 | CC(C)n1cnc2/c(=N/c3cccc(Cl)c3)nc(NCCO)[nH]c21 | 87 | 75 | 69 | 35 | 110% (inactive) | 103 | 77 | 57 | 96 | 93 | 92 | 106 | 94 | 72 | 105 | 88 | 86 | 62 | 75 | 29
2 | O=C1NC(=O)/C(=C\c2ccc3nccnc3c2)S1 | 103 | 78 | 102 | 81 | 89% (inactive) | 88 | 103 | 88 | 108 | 96 | 125 | 97 | 80 | 62 | 96 | 93 | 103 | 94 | 110 | 93
3 | Oc1c2ccccc2c2c3c(cccc13)N=N2 | 86 | 82 | 90 | 76 | 117% (inactive) | 107 | 32 | -1 | 92 | 36 | 79 | 79 | 90 | 60 | 59 | 14 | 74 | 32 | 91 | 58
4 | COc1ccc(CNc2nc(N(CCO)CCO)nc3c2ncn3C(C)C)cc1 | 83 | 83 | 4 | 5 | 112% (inactive) | 108 | 91 | 71 | 101 | 93 | 93 | 101 | 109 | 101 | 100 | 102 | 104 | 77 | 95 | 87
5 | CNc1cc2c(Nc3cccc(Br)c3)ncnc2cn1 | 80 | 90 | 100 | 94 | 94% (inactive) | 102 | 86 | 49 | 104 | 98 | 112 | 108 | 75 | 62 | 89 | 94 | 84 | 93 | 92 | 37
6 | CC(C)n1cnc2c(NCc3ccccc3)nc(NCCCO)nc21 | 88 | 81 | 91 | 94 | 109% (inactive) | 105 | 91 | 72 | 103 | 96 | 89 | 101 | 95 | 83 | 115 | 115 | 110 | 99 | 88 | 80
